Compound activity from PubChem.
DENV2 CPE rescue: inhibitors of DENV2 cytopathic effect, primary screen, cell-based, plate reader, single concentration. DENV2-infected cells, cytopathic effect rescue. CPE inhibition, % at 9.99 µM. hit rate 1.7% among 350,000. AID 651640, 2012; in the data active = CPE inhibition above about 20%, passing the limit was not always enough; inconclusive = no clear call, values can overlap the other calls; tested in BHK-21 cells
ERAP1 HTS inh: human ERAP1 aminopeptidase inhibitors, primary screen, biochemical, single point, plate reader | recombinant ERAP1, Leu-AMC fluorescence, 60 min | inhibition, % at 10.7 µM | hit rate 0.15% among 340,000 | AID 652197, 2013;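 active = mean replicate inhibition of at least 30%, or all replicates individually reaching that 30% level; inactive = mean below 30% and not every replicate reaching it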
Target sequence (Q9NZ08 whole entry, looked up): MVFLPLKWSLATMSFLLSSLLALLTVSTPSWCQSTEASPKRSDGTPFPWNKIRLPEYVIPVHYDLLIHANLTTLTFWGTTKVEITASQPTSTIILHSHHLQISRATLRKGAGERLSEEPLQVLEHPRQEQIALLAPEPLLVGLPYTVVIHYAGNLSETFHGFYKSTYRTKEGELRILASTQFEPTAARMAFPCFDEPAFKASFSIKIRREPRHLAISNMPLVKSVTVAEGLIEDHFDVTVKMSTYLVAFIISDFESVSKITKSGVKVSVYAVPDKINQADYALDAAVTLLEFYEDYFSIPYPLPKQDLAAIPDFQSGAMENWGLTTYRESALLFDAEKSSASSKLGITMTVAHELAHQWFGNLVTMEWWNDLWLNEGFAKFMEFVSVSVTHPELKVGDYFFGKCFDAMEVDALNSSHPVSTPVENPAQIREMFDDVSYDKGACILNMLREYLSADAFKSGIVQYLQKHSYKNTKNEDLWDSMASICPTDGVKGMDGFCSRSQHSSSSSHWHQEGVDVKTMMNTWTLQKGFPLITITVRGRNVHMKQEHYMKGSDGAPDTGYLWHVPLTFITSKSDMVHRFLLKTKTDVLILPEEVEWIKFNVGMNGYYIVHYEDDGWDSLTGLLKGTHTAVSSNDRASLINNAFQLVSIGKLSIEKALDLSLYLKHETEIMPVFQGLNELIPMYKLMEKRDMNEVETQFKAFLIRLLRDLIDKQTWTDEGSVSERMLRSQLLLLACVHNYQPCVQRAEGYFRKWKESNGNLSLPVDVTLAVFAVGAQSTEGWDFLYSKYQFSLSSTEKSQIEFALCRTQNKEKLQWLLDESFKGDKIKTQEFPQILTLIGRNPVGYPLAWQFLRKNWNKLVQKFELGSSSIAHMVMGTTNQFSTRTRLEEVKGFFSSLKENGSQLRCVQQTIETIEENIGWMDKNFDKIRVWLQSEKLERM
PGC1a acetyl inh: inhibitors of PGC1a acetylation signal, primary screen, cell-based, U2OS, AlphaScreen, inhibitor mode. hit rate 0.17% among 350,000. AlphaScreen anti-acetyl-lysine; with virally co-expressed GCN5 acetyltransferase. inhibition, % at 15.6 µM. AID 651687, 2012;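 active = every replicate shows inhibition of at least 40%; inconclusive = mean inhibition at least 40% but some replicate below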
GSIS activator: GLuc luminescence reporter in INS-1E cells, primary screen for activators of glucose-dependent secretion of insulin | INS-1E GLuc reporter insulin secretion, 2-3 h | activation, % at 16.6 µM | hit rate 0.61% among 370,000 | AID 743287, 2014;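 active = lowest replicate activation of at least 40%, so every replicate reaches that level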
Ecoli rRNA inh: reduced GFP signal of wild-type E. coli, primary screen, bacterial rRNA inhibitor project, GFP/RFP fluorescence, OD600, single point; E. coli WT GFP vs humanized-ribosome RFP mutants, 24 h; stronger effect = lower value; DMSO median 0, no signal -100; GFP signal change (wild-type ribosome), % (test concentration not listed); hit rate 1.6% among 350,000; AID 720706, 2013;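 active = significant combined selectivity score with lowered wild-type GFP, culture density cut under 30%, mutant RFP and density less affected; inactive = any of these conditions unmet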
CaV13 FRET inh: Primary screen for inhibitors of IQ motif and Ca2+-dependent inactivation inhibitor domain binding in CACNA1D, Förster resonance energy transfer in living cells, …. HEK cells, CFP/YFP FRET ICDI-IQ, plate reader, 10 min; percent FRET-ratio fall versus neutral wells. inhibition, % at 12.3 µM. hit rate 0.098% among 340,000. AID 743397;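 active = mean replicate inhibition of at least 30% and at least 1% of replicates passing that level; inconclusive = only one of the two criteria is met; inactive = neither criterion is met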
A number is an active result; n = inactive; u = inconclusive; x = no result shown. Most compounds without a hit are left out; they make up all but 3.2% or so of the library.

SMILES | DENV2 CPE rescue | ERAP1 HTS inh | PGC1a acetyl inh | GSIS activator | Ecoli rRNA inh | CaV13 FRET inh
Cc1cc(-n2c(=O)c(C#N)cc3c(=O)n4ccccc4nc32)no1 | x | x | n | x | x | 33
O=C(Nc1ccc(F)cc1)N1C[C@H]2[C@@H](c3ccccc31)[C@@H](CO)N2C(=O)c1ccccc1F | n | n | n | n | n | x
CC(=O)N(/N=C/c1cccc(C)c1)c1nc(-c2ccc(Br)cc2)cs1 | x | x | n | 110 | x | x
O=C(C1CCCC1)N1CCCCN2[C@H](CO)[C@@H](c3ccc(-c4cccc(F)c4)cc3)[C@@H]2C1 | n | n | n | x | x | x
C[C@@H]1CN([C@@H](C)CO)C(=O)Cc2cc(NC(=O)C3CCCCC3)ccc2O[C@@H]1CN(C)C(=O)NC1CCCCC1 | n | n | n | n | n | x
CCc1nc2c(OCc3cccc(Cl)c3)cccn2c1N(C)C(=O)c1ccncc1 | n | n | x | x | n | n
CN1C=C/C(=C\c2cc[n+](C)c3ccccc23)c2ccccc21 | n | 80 | x | n | n | n
Cc1nc(SCc2ccc(O)c([N+](=O)[O-])c2)n[nH]1 | n | n | x | n | n | n
CCc1cnc(N2[C@@H](C#N)[C@@H](c3ccc(C4=CCCC4)cc3)[C@@H]2CO)s1 | n | n | n | n | n | x
COc1ccc(S(=O)(=O)N(C)C[C@@H]2Oc3ccc(NC(=O)C4CC4)cc3C(=O)N([C@@H](C)CO)C[C@@H]2C)cc1 | n | n | n | n | n | x
CCOC(=O)c1cc(S(=O)(=O)N2CCc3ccccc32)cn1C | 39.1 | n | n | n | n | n
CC(C)COCC(O)CCC(=O)NNC(=S)Nc1ccccc1 (stereo unspecified) | 94 | n | x | x | n | n
CO[C@H]1CN(C)C(=O)c2cc(NS(=O)(=O)c3cn(C)cn3)ccc2OC[C@@H](C)N(CC2CC2)C[C@H]1C | n | n | n | n | n | x
O=S(=O)(c1cccs1)N1CCC(CO)(Cc2cccc(F)c2)CC1 | n | n | x | n | -23 | n
C[C@@H]1CN([C@H](C)CO)C(=O)Cc2cc(NC(=O)Cn3cnnn3)ccc2O[C@H]1CN(C)C(=O)Nc1ccc(C(F)(F)F)cc1 | 30.4 | n | n | n | n | x
C[C@H](CO)N1C[C@H](C)[C@@H](CN(C)Cc2ccccc2)Oc2cc(C#CC3CC3)ccc2S1(=O)=O | x | n | n | n | n | x
O=C(CSc1nc2ccccc2[nH]1)Nc1cccc(S(=O)(=O)N2CCOCC2)c1 | n | n | n | n | -36 | n
Cc1cc(/C=C\c2ccc3cc(N(C)C)ccc3[n+]2C)c(C)n1-c1ccccc1 | x | x | 67.6 | x | x | x
CCCCN1C[C@H](Cc2ccccc2)[C@@H](CC(=O)NCc2ccc(OC)cc2)C1=O | 48.0 | n | n | n | n | n
CO[C@@H]1CN(C)C(=O)c2cc(NC(C)=O)ccc2OC[C@H](C)N(C(=O)c2ccncc2)C[C@@H]1C | n | n | n | n | n | x
O=C1NC(=S)SC1=Cc1ccc(Cl)cc1 | 21.8 | n | n | x | x | n
CC1CCCCN1CCCNC(=O)c1ccc2nc(N3CCCCC3)sc2c1 (stereo unspecified) | 25 | n | n | x | n | n
C[C@@H]1CCCCO[C@@H](CN(C)Cc2ccc(C(=O)O)cc2)[C@H](C)CN([C@H](C)CO)C(=O)c2cc(NC(=O)c3ccccc3)ccc2O1 | 79 | n | n | n | n | x
CCOC(=O)Cc1csc(SCC(=O)Nc2cc(Cl)ccc2Oc2ccccc2)n1 | x | x | n | n | x | x
N#Cc1ccc(-c2ccc([C@H]3[C@H](CO)N4CCCCN(C(=O)Nc5ccc(F)cc5)C[C@@H]34)cc2)cc1 | 49 | n | n | n | n | x
SMILES | DENV2 CPE rescue | ERAP1 HTS inh | PGC1a acetyl inh | GSIS activator | Ecoli rRNA inh | CaV13 FRET inh
CN1CCN(C2Cc3ccccc3Sc3cc(C(F)(F)F)ccc32)CC1 (stereo unspecified) | n | n | x | 402 | n | n
NC(=O)C1CCN(C(=O)C2CC(=O)N(c3ccc4c(c3)OCCO4)C2)CC1 (stereo unspecified) | 24.3 | n | x | n | n | n
Cc1ccc(S(=O)(=O)N[C@H]2CC[C@H](CCNC(=O)C3CCOCC3)O[C@H]2CO)cc1 | n | n | n | n | n | x
CN(C)C(=O)c1cccc(-c2ccc([C@H]3[C@H](CO)N4CCCCN(C(=O)C5CCC5)C[C@@H]34)cc2)c1 | n | n | n | n | n | x
COc1ccc(-c2ccc3c(c2)[C@H]2[C@H](CCN2C(=O)c2ccc4c(c2)OCO4)[C@H](CO)N3)cc1 | n | x | n | n | n | x
O=C(CCN1CCCCC1)NCC[C@@H]1CC[C@@H](NS(=O)(=O)c2cccc(F)c2)[C@@H](CO)O1 | n | n | n | n | n | x
Cc1cccc(CN2CCN(C3CN(Cc4cn(Cc5cccc(Cl)c5)nn4)S(=O)(=O)C3)CC2)c1 (stereo unspecified) | n | x | x | n | -35.8 | n
O=C(N/N=C/c1cccc([N+](=O)[O-])c1O)C(O)(c1ccccc1)c1ccccc1 | n | x | x | n | -18 | n
Cc1ccccc1Nc1cc2ccccc2c(=O)[nH]1 | x | x | n | x | x | x
C[C@H]1CN([C@@H](C)CO)C(=O)c2cccc(NC(=O)NC3CCCCC3)c2O[C@H]1CN(C)S(=O)(=O)c1cccs1 | n | n | n | n | n | x
C[C@@H]1CN([C@H](C)CO)C(=O)c2cccc(NC(=O)CCCCCC(=O)Nc3ccccc3N)c2O[C@H]1CN(C)Cc1ccc(-c2ccccc2)cc1 | n | n | n | n | n | x
COc1cccc(C(=O)Nc2ccc3c(c2)OC[C@@H](C)N(C(C)=O)C[C@@H](C)[C@H](OC)CN(C)C3=O)c1 | u | n | n | n | n | x
COc1ccc(OC)c(/C=C/C(=O)c2ccc3c(c2)OCCO3)c1 | n | n | n | n | -24.7 | n
C[C@H]1CN([C@@H](C)CO)C(=O)c2cc(C#Cc3ccncc3)cnc2O[C@@H]1CN(C)Cc1ccncc1 | x | x | n | n | n | x
CCN(C(=O)c1cc(Cl)ccc1OC)c1ccccc1C | x | x | n | x | x | x
CO[C@H]1CN(C)C(=O)c2ccc(NC(=O)C3CCC3)cc2OC[C@H](C)N(Cc2nccs2)C[C@H]1C | n | n | x | n | n | x
CC(=O)N(C)C[C@H]1Oc2ncccc2C(=O)N(C)C[C@@H]1C | x | x | x | n | n | x
O=C(CN1C(=O)NC2(CCc3ccccc32)C1=O)Nc1cccc(Cl)c1 (stereo unspecified) | n | n | n | n | -30.4 | n
CN(C)/C=N/c1ncc(C(=O)c2ccccc2)s1 | x | x | n | x | x | n
CSCCC(NS(=O)(=O)c1cccs1)C(=O)NCc1ccc(C)cc1 (stereo unspecified) | n | n | x | x | n | n
NS(=O)(=O)c1ccc(Sc2ccccn2)c([N+](=O)[O-])c1 | n | n | n | n | n | n
CCN(CC)S(=O)(=O)c1ccc(C(=O)N(c2ccccc2)C2C=CS(=O)(=O)C2)cc1 (stereo unspecified) | n | n | 46 | x | n | n
